Source: PubChem BioAssay (several laboratories)
Sampled rows, rich in hits. Any-hit rate of the full collection: about 1.9%.
dFosB act-1 = mouse delta FosB homodimer activation. purified delta FosB, TAMRA-CDK5 oligo fluorescence polarization; percent of positive-control signal above neutral wells. 340,000 compounds, 0.99% hits. activation, % at 25 µM;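 active means mean activation above about 17%, with every replicate also reaching it, limit read from the data, passing the limit was not always enough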
Target sequence (P13346 whole entry, looked up): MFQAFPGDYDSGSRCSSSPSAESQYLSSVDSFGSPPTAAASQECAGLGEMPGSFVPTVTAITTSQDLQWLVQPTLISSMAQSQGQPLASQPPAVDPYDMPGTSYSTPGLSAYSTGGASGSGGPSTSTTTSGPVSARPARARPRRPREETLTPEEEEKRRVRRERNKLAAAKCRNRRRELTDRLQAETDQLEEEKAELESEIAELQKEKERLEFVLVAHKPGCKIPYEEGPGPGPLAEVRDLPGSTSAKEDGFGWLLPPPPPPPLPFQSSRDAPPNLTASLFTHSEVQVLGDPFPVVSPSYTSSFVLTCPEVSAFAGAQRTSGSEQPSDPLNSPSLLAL
p47phox inh = inhibitors of human p47phox binding | p47phox/p22phox peptide binding, fluorescence polarization, 2 h | inhibition, % at 24.7 µM | 220,000 compounds, 0.53% hits | AID 1274;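 active means inhibition above about 30%, limit read from the data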;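 further: 0% = p47phox with labelled peptide and 100% = labelled peptide alone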
Efa HMGR inh = E. faecalis class II HMG-CoA reductase inhibition; inhibition, % at 10 µM; purified E. faecalis HMGR, NADPH absorbance 340 nm kinetic; 190,000 compounds, 0.41% hits;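 active means inhibition above a set limit, the median over all tested compounds plus 3 SD, cut at about 9.5% in these data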;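 further: enzyme runs in reverse so mevalonate oxidation gives rising NADPH absorbance; 0% = complete reaction with DMSO and 100% = background rate lacking mevalonate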
14-3-3 Bad PPI = disrupts binding of bovine 14-3-3 zeta to phospho-Bad peptide; AID 781; 220,000 compounds, 0.71% hits; inhibition, % at 21.7 µM; TR-FRET 14-3-3zeta/Dy647-pBad peptide displacement, 1 h;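 active means inhibition above about 70%, limit read from the data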;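 further: 0% = full 14-3-3 plus peptide FRET controls and 100% = background without 14-3-3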
Target sequence (P63103 whole entry, looked up): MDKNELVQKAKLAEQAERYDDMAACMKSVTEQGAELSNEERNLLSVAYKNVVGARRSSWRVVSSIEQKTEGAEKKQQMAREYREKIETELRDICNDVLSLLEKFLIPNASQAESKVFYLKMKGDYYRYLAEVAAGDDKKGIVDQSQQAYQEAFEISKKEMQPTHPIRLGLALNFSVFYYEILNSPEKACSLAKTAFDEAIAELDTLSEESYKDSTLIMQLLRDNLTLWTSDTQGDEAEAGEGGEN
dFosB act-2 = activators of mouse delta FosB homodimer DNA binding | AID 588690 | 2,400 tested, under 10 active | activation, % at 24.9 µM | shares compounds with dFosB act-1 | purified delta FosB, TAMRA-CDK5 oligo fluorescence polarization; normalised: neutral wells 0, positive control 100;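 active means highest replicate activation at or above 34% and every replicate reaching that threshold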;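 further: higher polarization means more probe DNA bound by delta FosB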
* marks the source's active call; other numbers are inactive results.

`CCc1cc2ccc(OC)cc2nc1SCC(=O)Nc1cc(C)on1` gave dFosB act-1 111*, p47phox inh 1, Efa HMGR inh -6, 14-3-3 Bad PPI 2 and dFosB act-2 0.
Screening O=C(NC1(C(F)(F)F)NC(=O)N(CCc2ccccc2)C1=O)C1CC1 (stereo not drawn) returned dFosB act-1 -6, p47phox inh -5, Efa HMGR inh -4 and 14-3-3 Bad PPI -7.
`CN(Cc1ccccc1)C(=O)c1[nH]cnc1C(=O)NCC(=O)OC(C)(C)C` gave dFosB act-1 0.
For O=C(O)c1cc(C(=O)C2CC2)c[nH]1 the results were dFosB act-1 2, p47phox inh -2, Efa HMGR inh 0 and 14-3-3 Bad PPI -5.
`Cc1ccc(NC(=O)Cn2nc(-c3ccco3)ccc2=O)cc1Cl` gave dFosB act-1 78* and dFosB act-2 0.
For COc1cc(NC(=O)c2cccnc2Sc2ccc(C)c(C)c2)cc(OC)c1OC the results were dFosB act-1 -10, p47phox inh -3, Efa HMGR inh -3 and 14-3-3 Bad PPI 4.
Screening CN(CC(=O)Nc1ccc(Cl)c(C(F)(F)F)c1)C(=O)CCc1nc2ccccc2c(=O)[nH]1 returned dFosB act-1 52* and dFosB act-2 4.
`Cc1cc(C)c(C#N)c(SCC(=O)Nc2nnc(-c3ccccc3)s2)n1` gave dFosB act-1 39*, p47phox inh -1, Efa HMGR inh -2, 14-3-3 Bad PPI 9 and dFosB act-2 0.
Screening O=C(Nc1ccc(-c2nc3ccccc3[nH]2)cc1)c1cccc(N2C(=O)CCC2=O)c1 returned dFosB act-1 36*, p47phox inh -5, Efa HMGR inh -3, 14-3-3 Bad PPI 1 and dFosB act-2 2.
Screening CCCn1c(SC(C)C(=O)NC2CCCC2)n[nH]c1=O (stereo not drawn) returned dFosB act-1 3.
Screening CCOc1c(Cl)cc(CNCC(O)c2ccccc2)cc1OC (stereo not drawn) returned dFosB act-1 -5, p47phox inh -9, Efa HMGR inh -1 and 14-3-3 Bad PPI -6.
Screening COc1cc(/C=C(\C#N)c2nc(-c3cc4ccccc4oc3=O)cs2)ccc1O returned dFosB act-1 -6, p47phox inh 7, Efa HMGR inh -2 and 14-3-3 Bad PPI 62.
`CCOCCCNC(=O)CN1C(=O)C(CC)Oc2ccccc21` (stereo not drawn) gave dFosB act-1 -1, p47phox inh -17, Efa HMGR inh 1 and 14-3-3 Bad PPI 0.
Screening O=C(Nc1ccc(OC(=O)c2ccccc2)c(-c2nc3ccccc3s2)c1)c1ccccc1 returned dFosB act-1 18*, p47phox inh -12, Efa HMGR inh -9, 14-3-3 Bad PPI 6 and dFosB act-2 6.
`Nc1ccc(C(=O)Nc2ccc(OC(F)(F)C(F)F)c(NC(=O)c3ccc(N)cc3)c2)cc1` gave dFosB act-1 -5, p47phox inh -2, Efa HMGR inh -15 and 14-3-3 Bad PPI -3.
CCn1c(SCC(=O)Nc2ccc(NC(C)=O)cc2)nc2c([nH]c3ccccc32)c1=O was read as dFosB act-1 39* and dFosB act-2 0.
For Cc1csc(NC(=O)C2CCCCC2)n1 the results were dFosB act-1 2.
For O=C(Nc1ccc(F)cc1)c1cccc(N2C(=O)c3ccccc3C2=O)c1 the results were dFosB act-1 35* and dFosB act-2 5.
Screening Cc1ccc(C(Sc2ccccc2)C(Cn2cncn2)C(=O)c2ccccc2)cc1 (stereo not drawn) returned dFosB act-1 24*, p47phox inh 10, Efa HMGR inh -11, 14-3-3 Bad PPI -1 and dFosB act-2 0.
Screening CN(C)NC(=O)C(NC(=O)c1ccccc1)C12CC3CC(CC(C3)C1)C2 (stereo not drawn) returned dFosB act-1 -8, p47phox inh 13, Efa HMGR inh -4 and 14-3-3 Bad PPI -2.
`CCCCn1c(SCC(=O)c2ccc(OC)c(OC)c2)nc2cc(S(N)(=O)=O)ccc21` gave dFosB act-1 23*, p47phox inh -26, Efa HMGR inh 1, 14-3-3 Bad PPI -16 and dFosB act-2 0.
Screening Cc1cc(C)c2c(N)c(C(=O)c3ccc(Cl)c(Cl)c3)sc2n1 returned dFosB act-1 37*, p47phox inh 14, Efa HMGR inh -5, 14-3-3 Bad PPI 82* and dFosB act-2 4.
For Fc1ccc(-c2cc(C(F)(F)F)nc(-n3cccn3)n2)cc1 the results were dFosB act-1 -11, p47phox inh -9 and 14-3-3 Bad PPI 3.
For Cn1nc2c3cc(F)ccc3n(Cc3ccc(F)cc3)cc-2c1=O the results were dFosB act-1 -2.
`Cc1cccc(NC(=O)Nc2ccc(C)cc2Br)c1` gave dFosB act-1 20*, p47phox inh -7, Efa HMGR inh -8, 14-3-3 Bad PPI 1 and dFosB act-2 5.
`O=C(N/N=C/c1ccc(OC(=O)c2cccs2)cc1)c1ccc(F)cc1` gave dFosB act-1 33*, p47phox inh -9, Efa HMGR inh 0, 14-3-3 Bad PPI 2 and dFosB act-2 -1.
For CC1(C)Nc2ccccc2N(CCC(=O)N2CCOCC2)C1=O the results were dFosB act-1 -4, p47phox inh -10, Efa HMGR inh -3 and 14-3-3 Bad PPI 5.
`CCNC(=O)Nn1c(-c2ccccc2)nc2ccccc2c1=O` gave dFosB act-1 1, p47phox inh 5, Efa HMGR inh -6 and 14-3-3 Bad PPI 1.
COc1ccc(Cl)c2sc(N(CCN(C)C)C(=O)CCS(=O)(=O)c3ccc(C)cc3)nc12 was read as dFosB act-1 82* and dFosB act-2 3.
Screening CCN(c1ccccc1)S(=O)(=O)c1nnc(NC(=O)CC(C)C)s1 returned dFosB act-1 -3.
`CCN(CC)CCCNC(=O)c1ccc2c3n(nc2c1)-c1ccc(Cl)cc1CO3` gave dFosB act-1 34* and dFosB act-2 -3.
Screening COC(=O)c1sc2ncccc2c1OCc1c(Cl)cccc1Cl returned dFosB act-1 35*, p47phox inh 1, Efa HMGR inh -2, 14-3-3 Bad PPI 9 and dFosB act-2 5.
Screening CN(Cc1ccc(F)cc1)C(=O)c1cccc(NS(=O)(=O)c2ccccc2)c1 returned dFosB act-1 -20.
For O=C(Nc1ccc(F)cc1)c1ccc2snnc2c1 the results were dFosB act-1 -6.
`FC(F)(F)c1ccc(CN2CCN(Cc3ccco3)CC2)cc1` gave dFosB act-1 -2.
